Inconclusive results are not listed. Active and inactive are the calls of the source. Calls follow the shape of the dose curve; as a rule, active = well fitted inhibition curve with a large enough effect; inconclusive = small, poorly fitted or top-dose-only effect; inactive = flat fitted curve, though single readings scatter.
test: CHOP2 Reporter Counterscreen Assay for Inhibitors of Ubiquitin-specific Protease USP2a; settings: purified enterokinase, fluorogenic substrate, 485/531 nm; series mostly up to 38.3 µM; activity change, negative = inhibition: at the top concentration;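 also: activated enterokinase alone at 50 pM in a cell-free format rather than USP2a or CHOP2; nearly all actives have a fitted effect of over 55% in size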
Method in brief: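 Cell-free counterscreen with pre-activated enterokinase alone (50 pM final) in 20mM Tris-HCl pH 8.0, 2mM CaCl2, 2mM beta-mercaptoethanol, 0.05% CHAPS; compound preincubation 30 min RT, reporter substrate 25nM final, fluorescence read after 10 min (Ex 485/Em 531).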
% is scaled to controls: 0 for no effect and ±100 for the full control effect.

Compound	activity change, negative = inhibition
Cc1cc(NC(=O)c2cccc(S(=O)(=O)N(C)C)c2)n(-c2ccccn2)n1	-1.67% (inactive)
CCNC1=C(Cl)C(=O)c2ccccc2C1=O	8.75% (inactive)
CN(C)CCOCCP(=O)(c1ccccc1)c1ccccc1	3.1% (inactive)
CCCNC(=O)NCc1ccc(N2CCCC2=O)cc1	0.0304% (inactive)
Cc1ccc(-c2nc(N/N=C/c3ccncc3)c3ccccc3n2)cc1	-0.319% (inactive)
Cc1ccc(Nc2cc(C)nc(NCc3ccccc3)n2)cc1	-2.96% (inactive)
CN1CCN(S(=O)(=O)c2ccc(N3CCN(S(=O)(=O)/C=C/c4ccccc4)CC3)nc2)CC1	0.276% (inactive)
Cc1cccc(NCc2nc(-c3ccccc3)no2)c1	-1.33% (inactive)
CC(=O)Nc1ccc(Nc2cc(C)nc(Nc3ccc(NC(C)=O)cc3)n2)cc1	-3.67% (inactive)
CCOC(=O)N1CCN(CC(=O)n2c(C)c(C)c3ccccc32)CC1	-16.2% (inactive)
NC(=O)C[C@@H]1N[C@]2(C(=O)Nc3ccccc32)[C@@H]2C(=O)N(c3cc(C(F)(F)F)ccc3Cl)C(=O)[C@H]12	4.19% (inactive)
COc1cc(C2C(C#N)=C(N)Oc3c2ccc2ccccc32)ccc1OCC(=O)Nc1cccc(C)c1 (configuration not stated)	2.73% (inactive)
O=C(O)CC1(CC(=O)Nc2ccc3ccccc3c2)CCCCC1	2.49% (inactive)
CCSc1nc(N2CCCCC2)c2c(c1C#N)CCCC2	0.66% (inactive)
COc1ccc(/C=C(\NC(=O)c2ccc(OC)c(OC)c2)C(=O)N2CCN(C)CC2)cc1	-1.05% (inactive)
CC(C)(C)NC(=O)CSc1nc(O)cc(=O)n1-c1ccccc1F	7.8% (inactive)
CCN(CC(=O)Nc1ccc(NC(C)=O)cc1)C(=O)c1ccc(N2CCC(C)CC2)c([N+](=O)[O-])c1	-7.26% (inactive)
